Screens deposited in PubChem by The Scripps Research Institute Molecular Screening Center.
FBW7 act: FBW7 E3 ligase activators, primary screen, biochemical, AlphaScreen, human; 0.13% of 650,000 active; F-box/WD repeat-containing protein 7 (Homo sapiens), Q969H0; AlphaScreen FBW7–phospho-cyclin E peptide binding, activator screen; normalized activity (activation), % at 26.1 µM; AID 1259310, 2017; in the data active means normalized activity above about 1.9%;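 further: purified mutant Fbw7 with reduced substrate affinity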
GPR151 activ: activators of human GPR151, primary screen, cell-based, PathHunter beta-arrestin, luminescence | 1% of 650,000 active | PathHunter beta-arrestin GPR151 cells | G-protein coupled receptor 151 (Homo sapiens), Q8TDV0 | activation, % at 11.2 µM; in the data active means activation above about 4.9%;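 further: 0% = median of compound wells and 100% = cells with positive control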
Target sequence (Q8TDV0 whole entry, looked up): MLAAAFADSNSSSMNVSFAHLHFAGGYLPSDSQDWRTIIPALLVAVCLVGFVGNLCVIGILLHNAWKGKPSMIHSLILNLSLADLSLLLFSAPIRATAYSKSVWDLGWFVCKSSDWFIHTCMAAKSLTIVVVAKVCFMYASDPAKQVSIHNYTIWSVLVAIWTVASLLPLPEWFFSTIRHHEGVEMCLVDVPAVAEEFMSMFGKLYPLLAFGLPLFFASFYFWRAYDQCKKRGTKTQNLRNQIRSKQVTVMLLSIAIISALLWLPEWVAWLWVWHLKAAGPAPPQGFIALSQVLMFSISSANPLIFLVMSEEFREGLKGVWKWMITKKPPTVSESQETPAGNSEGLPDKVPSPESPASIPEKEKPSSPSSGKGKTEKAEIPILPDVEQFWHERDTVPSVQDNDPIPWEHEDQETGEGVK
MITF primary: MITF inhibitors, primary screen, biochemical, AlphaScreen, human; inhibition, % at 2.6 µM; Microphthalmia-associated transcription factor (Homo sapiens), O75030; AID 1259374, 2018; 0.91% of 650,000 active; AlphaScreen MITF homodimerization, bead proximity signal; in the data active means inhibition above about 50%;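 further: 0% = vehicle wells with protein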
TEAD-YAP inh: TEAD-YAP interaction inhibition, primary screen, TEAD-YAP interaction inhibitor project, luminescence, HEK-TIYL cells. TEAD-Gal4/YAP UAS-luciferase luminescence. inhibition, % at 9.12 µM. 1.4% of 640,000 active; in the data active means inhibition above about 32%;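 further: 0% = median of test compound wells and 100% = reference inhibitor wells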
* hit, by the source's call. Compounds with a hit are over-represented: about 3.5% of the library has one in this group of screens.

SMILES | FBW7 act | GPR151 activ | MITF primary | TEAD-YAP inh
CCOc1ccc2nc(N3CCC(C(=O)NCCCN4CCCC4=O)CC3)nc(C)c2c1 | 1 | -1 | 11 | -4
COc1ccc2cc3c(N)nn(C(=O)c4cccc([N+](=O)[O-])c4)c3nc2c1 | 0 | -1 | 7 | 21
CCOc1c(Br)cc(C(N)=O)cc1OC | 0 | 2 | -1 | 2
CC(O)c1nc2ccccc2[nH]1 (stereo not drawn) | 0 | -1 | -6 | 4
CC(CN(C)C)CN1c2ccccc2Sc2ccccc21 (stereo not drawn) | 0 | 1 | 5 | 8
COc1ccc(NC2=C(C(C)=O)C(c3ccc(OC)cc3)C(C(C)=O)C(C)(O)C2)cc1 (stereo not drawn) | 0 | 0 | 9 | 4
CC(=O)Oc1cc(N2CCOCC2)c(OC(C)=O)c2c1C(=O)c1ccccc1C2=O | -1 | -1 | 25 | 64*
COc1ccc(NC(=O)c2nn(C)c3c2COc2ccccc2-3)c(OC)c1 | 0 | 3 | 4 | -7
COc1cccc(NC2=C(Cl)C(=O)N(c3ccc(C)cc3)C2=O)c1 | 0 | -1 | 11 | 4
O=C(Nc1ccc(F)cc1)N1CCN(Cc2nc3ccccc3n2Cc2ccccc2)CC1 | 0 | -1 | 3 | -25
Cc1cccc(OCC(=O)NN=C2CCCCC2)c1 | 0 | 1 | 11 | 4
CCN(CC)c1nc(NCCN(C(C)C)C(C)C)nc(Nc2ccncn2)n1 | 0 | 1 | -1 | -20
COC(=O)C1=C(C)NC(=O)NC1c1cccc(OCc2ccccc2)c1 (stereo not drawn) | 0 | 0 | -23 | -6
O=C(Cn1ncc2c1-c1ccccc1OC2)NCCc1c[nH]c2ccccc12 | 0 | 0 | 9 | 10
O=C(Nc1cccc(F)c1)Nc1ccnn1C1CCN(Cc2ccon2)CC1 | 0 | -1 | 4 | -6
CC(=O)Nc1ccc(CSc2ccccc2)cc1C | 0 | -1 | 4 | -54
c1cncc(-c2nc3c4ccccc4nc(NCCCN4CCCCCC4)n3n2)c1 | 0 | 0 | -8 | 69*
O=C(NNC(=O)c1cccnc1SCc1cccc([N+](=O)[O-])c1)c1ccccn1 | -1 | -1 | 24 | 39*
O=c1c2ccccc2cnn1-c1nc2ccccc2[nH]1 | 0 | -11 | 9 | 94*
CC(=O)Nc1cccc(NC(=O)c2cn(-c3ccc(C)c(C)c3)c(=O)c3ccccc23)c1 | 0 | 0 | 4 | 44*
COc1cc(/C=C(/C#N)C(=O)Nc2ccc(O)cc2)cc(I)c1O | 0 | 0 | -7 | 50*
COc1ccc(NC(=O)/C(=C\c2ccc3c(c2)OCO3)NC(=O)c2ccccc2Cl)cc1 | 0 | 2 | 3 | 0
COc1cccc2c1OC1(CCC(C)CC1)N1N=C(c3ccc(C)o3)CC21 (stereo not drawn) | 0 | -3 | 10 | 33*
CCOc1ccccc1CNc1ncnc2c1nc1n2CCCCC1 | 0 | 0 | -1 | 41*
COc1cc(C2CC(=O)Nc3cc4c(cc32)OCO4)cc(OC)c1OC (stereo not drawn) | 0 | 0 | -7 | 49*
SMILES | FBW7 act | GPR151 activ | MITF primary | TEAD-YAP inh
COCCCn1c(=O)/c(=C\c2ccccn2)s/c1=C(/C#N)C(=O)NC1CCCCC1 | 0 | 0 | -4 | 3
COc1cc([N+](=O)[O-])cc(/C=N/NC(=O)c2cc(C)[nH]n2)c1O | -1 | -1 | 59* | -5
COc1ccc2oc(-c3ccccc3Cl)cc(=O)c2c1 | 2.6* | -5 | 6 | 49*
Cc1cc(C)c2nc3nc(C)c(C)cc3c(N)c2c1 | 0 | -2 | 16 | 81*
O=C(Cn1nnnc1CN1CCCCCC1)NC(c1ccco1)C(F)(F)F (stereo not drawn) | 0 | 0 | 11 | -3
CCCNc1nc(Nc2nc3ccccc3n2C)nc2c1ncn2-c1ccsc1 | 0 | -1 | 3 | 8
CC(=O)c1ccc(OCC(=O)Nc2ccc(-c3nnc4n3CCCCC4)cc2)cc1 | 0 | 0 | 10 | 7
COc1cc(/C=C2\SC(N3CCCCC3)=NC2=O)ccc1O | 0 | 1 | 1 | 50*
NC(Cc1ccc(C(F)(F)F)cc1)C(=O)O (stereo not drawn) | 0 | 1 | 1 | 3
Cc1oc2c(c1C(=O)N1CCCC1)C(=O)c1ccccc1C2=O | 0 | -1 | 16 | 54*
COc1ccc(Cl)cc1NC(=O)CN1CCN(S(=O)(=O)N(C)C)CC1 | 0 | 1 | 8 | 0
COc1ccc(OCCOc2ccc(/C=C3/C(=N)N4N=C(CC(C)C)SC4=NC3=O)cc2OC)cc1 | 0 | 1 | 13 | 8
CCOC(=O)c1ccc(CN(Cc2ccc(C)cc2)S(=O)(=O)c2ccc(F)cc2)cc1 | 0 | -1 | 5 | -11
CC(C)N(CCNc1nc(-c2ccc(C(N)=O)cc2)nc2c1ncn2-c1ccsc1)C(C)C | 0 | -1 | 12 | 61*
O=C(NCCOc1ccccc1)c1cccc(Nc2ccncc2)n1 | 0 | 1 | -8 | -8
O=C(Cc1ccccc1)NC(c1ccccc1)c1ccc2cccnc2c1O (stereo not drawn) | -2 | -1 | 28 | 58*
CC[N+](CC)=c1ccc2nc3c(cc(N)c4ccccc43)oc-2c1 | 0 | -2 | 7 | 33*
Cc1ccccc1-n1c(SCC(=O)Nc2nccs2)nnc1-c1cccnc1 | 0 | 1 | 3 | 62*
CCC1=Nc2cc(C(=O)NCCOC)ccc2Sc2ccccc21 | 0 | 2 | 5 | 57*
CC(=O)Nc1nc(-c2ccc3c(c2)CCN3C(C)=O)c(C)s1 | 1 | -1 | -12 | 53*
COc1cc(NC(=O)c2sc3ncnc(N4CCN(c5ccccc5F)CC4)c3c2C)cc(OC)c1OC | 0 | 1 | 19 | 32*
Cc1ccc(C(=O)NC2CCCCCC2)cc1 | 0 | -4 | -7 | 49*
NCCCC[C@@H]1NC(=O)[C@@H]2C[C@H](NC(=O)c3ccc(Cl)cc3)CN2C1=O | 0 | 0 | 9 | -8
Cc1nnc2sc(-c3ccc(NC(=O)C(C)(C)C)cc3)nn12 | 0 | -1 | 1 | 40*
CC1Cc2ccccc2N1C(=O)CSc1nnc(Cc2ccccc2)n1C (stereo not drawn) | 0 | -1 | 19 | 49*
CCOC(=O)c1c(C)n(CCc2ccccc2)c2ccc(OCC)cc12 | 0 | 1 | -3 | -3
Nc1ccc2nc(-c3ccccn3)[nH]c2c1 | -2 | -7 | 34 | -22
CN(C)c1nc2nonc2nc1Nc1cccc(Cl)c1 | 0 | 2 | 2 | 75*
COc1cccc(C(=O)Nc2nc3c(s2)CCC3)c1OC | 0 | -9 | -4 | 62*
CCN(CC)c1nc(NCc2cccc(C(F)(F)F)c2)nc(Nc2ccc(C(F)(F)F)cc2)n1 | 0 | 0 | 8 | 6
